Reference: ChEMBL document CHEMBL3988442, “University of Dundee, Small-Polar-MMV Screening Library” (2021)
For some of these results: Potency and affinity values are given separately.

What was measured:
Design in all cases: scale not given: direction of the effect not stated beside the values
[1] = biological target: Protein translocase subunit SecA (Escherichia coli (strain K12)) (UniProt P10408); assay: Assay to Identify E. coli SecA ATPase Inhibitors; type: functional; settings: 30 µM
[2] = biological target: T1, Ubiquitin-activating enzyme e1, putative (Leishmania donovani (strain BPK282A1)) (UniProt E9BSI1); assay: Leishmania donovani Ubiquitin Activating Enzyme (LdE1); type: functional; settings: 30 µM
T1 sequence (whole entry): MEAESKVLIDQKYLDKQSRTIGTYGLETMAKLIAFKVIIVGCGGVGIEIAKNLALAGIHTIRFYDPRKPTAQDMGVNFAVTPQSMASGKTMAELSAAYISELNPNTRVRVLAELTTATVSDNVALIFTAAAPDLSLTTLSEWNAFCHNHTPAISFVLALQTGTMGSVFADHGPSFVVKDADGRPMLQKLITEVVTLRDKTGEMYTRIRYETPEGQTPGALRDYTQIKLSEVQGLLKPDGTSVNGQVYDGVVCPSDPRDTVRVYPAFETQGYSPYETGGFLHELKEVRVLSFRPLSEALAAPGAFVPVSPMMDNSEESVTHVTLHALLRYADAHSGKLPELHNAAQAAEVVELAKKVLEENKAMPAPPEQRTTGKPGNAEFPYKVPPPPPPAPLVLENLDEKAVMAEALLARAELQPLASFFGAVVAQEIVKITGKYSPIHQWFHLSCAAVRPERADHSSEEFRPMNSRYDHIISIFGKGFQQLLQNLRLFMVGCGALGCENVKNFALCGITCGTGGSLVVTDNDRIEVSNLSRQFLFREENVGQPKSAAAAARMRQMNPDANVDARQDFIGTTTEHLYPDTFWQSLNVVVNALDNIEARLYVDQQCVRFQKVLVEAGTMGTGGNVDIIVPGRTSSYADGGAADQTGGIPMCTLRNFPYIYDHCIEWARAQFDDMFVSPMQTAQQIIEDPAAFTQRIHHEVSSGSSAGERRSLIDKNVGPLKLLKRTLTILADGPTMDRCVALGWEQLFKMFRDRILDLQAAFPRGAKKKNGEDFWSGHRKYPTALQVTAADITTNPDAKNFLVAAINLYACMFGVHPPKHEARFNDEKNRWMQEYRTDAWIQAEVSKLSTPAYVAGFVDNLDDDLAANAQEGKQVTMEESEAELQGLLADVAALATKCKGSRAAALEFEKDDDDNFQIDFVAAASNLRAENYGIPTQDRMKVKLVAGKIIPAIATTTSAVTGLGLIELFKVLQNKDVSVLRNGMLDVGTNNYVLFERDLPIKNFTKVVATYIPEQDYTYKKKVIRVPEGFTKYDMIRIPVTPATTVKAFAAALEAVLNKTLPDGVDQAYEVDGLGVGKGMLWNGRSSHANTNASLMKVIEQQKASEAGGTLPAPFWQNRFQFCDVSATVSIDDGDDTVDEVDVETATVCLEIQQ

[3] = biological target: AMP-activated protein kinase, AMPK (Homo sapiens) (UniProt P54646+O43741+P54619+Q9UGJ0+Q9Y478+Q13131+Q9UGI9); assay: AMP-dependent Kinase enzyme assay. An in vitro enzyme assay that detects ADP turnover that is directly proportional to AMPK activity. This uses naive AMPK that is activated during the assay with MK-8722; type: functional; settings: 30 µM
[4] = biological target: Sialic acid-binding Ig-like lectin 9 (Homo sapiens) (UniProt Q9Y336); assay: Hs-Siglec9 ALPHAscreen SOP 20170721; settings: 10 µM
Trypanosoma cruzi = assay: Trypanosoma cruzi phosphomannomutase and mannose-1-phosphate guanylyltransferase assay; type: functional; settings: 10 µM
[5] = biological target: T2, Arginase-2, mitochondrial (Homo sapiens) (UniProt P78540); assay: in vitro enzyme assay to detect the production of urea directly proportional to the activity of Arginase II; type: functional; settings: 33.3 µM; further: in the data most compounds retested in dose-response had high values
T2 sequence (whole entry): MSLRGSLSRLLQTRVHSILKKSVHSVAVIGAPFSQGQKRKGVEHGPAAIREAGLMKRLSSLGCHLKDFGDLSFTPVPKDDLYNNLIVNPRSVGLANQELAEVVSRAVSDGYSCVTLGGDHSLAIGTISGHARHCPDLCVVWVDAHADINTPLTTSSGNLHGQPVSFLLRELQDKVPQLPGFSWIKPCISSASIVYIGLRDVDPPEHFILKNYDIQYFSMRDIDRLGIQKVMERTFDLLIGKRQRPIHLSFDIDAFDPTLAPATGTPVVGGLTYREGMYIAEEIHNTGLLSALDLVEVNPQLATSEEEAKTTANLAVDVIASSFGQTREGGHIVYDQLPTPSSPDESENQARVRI

[6] = biological target: T3, Proteasome subunit beta (Trypanosoma cruzi) (UniProt O96673); assay: Trypanosoma cruzi proteasome chymotrypsin-like activity (TcProtChymo) assay.; further: in the data most compounds retested in dose-response had high values; type: functional; settings: 9.37 µM
T3 sequence (whole entry): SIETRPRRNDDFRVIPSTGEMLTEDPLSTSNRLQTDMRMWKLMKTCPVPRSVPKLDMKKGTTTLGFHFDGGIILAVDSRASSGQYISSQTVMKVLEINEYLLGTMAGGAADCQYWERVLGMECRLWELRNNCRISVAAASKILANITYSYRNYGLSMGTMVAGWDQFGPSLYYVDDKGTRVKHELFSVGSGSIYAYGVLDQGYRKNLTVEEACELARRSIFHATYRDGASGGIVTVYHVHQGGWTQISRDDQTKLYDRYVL

Homo sapiens = species on record: Homo sapiens; assay: To identify inhibition of the IFN signalling (Jak-Stat) pathway via expression of an eGFP reporter gene under the control of an IFN-stimulated response element (ISRE) containing MxA promoter.; type: functional; settings: 30 µM
[7] = biological target: T4, Tyrosyl-tRNA synthetase, putative (Trypanosoma cruzi (strain CL Brener)) (UniProt Q4DSP6); assay: Trypanosoma cruzi tyrosyl tRNA synthetase (TcYRS) _High Tyrosine SOP; type: functional; settings: 30 µM; further: in the data most compounds retested in dose-response had high values
T4 sequence (whole entry): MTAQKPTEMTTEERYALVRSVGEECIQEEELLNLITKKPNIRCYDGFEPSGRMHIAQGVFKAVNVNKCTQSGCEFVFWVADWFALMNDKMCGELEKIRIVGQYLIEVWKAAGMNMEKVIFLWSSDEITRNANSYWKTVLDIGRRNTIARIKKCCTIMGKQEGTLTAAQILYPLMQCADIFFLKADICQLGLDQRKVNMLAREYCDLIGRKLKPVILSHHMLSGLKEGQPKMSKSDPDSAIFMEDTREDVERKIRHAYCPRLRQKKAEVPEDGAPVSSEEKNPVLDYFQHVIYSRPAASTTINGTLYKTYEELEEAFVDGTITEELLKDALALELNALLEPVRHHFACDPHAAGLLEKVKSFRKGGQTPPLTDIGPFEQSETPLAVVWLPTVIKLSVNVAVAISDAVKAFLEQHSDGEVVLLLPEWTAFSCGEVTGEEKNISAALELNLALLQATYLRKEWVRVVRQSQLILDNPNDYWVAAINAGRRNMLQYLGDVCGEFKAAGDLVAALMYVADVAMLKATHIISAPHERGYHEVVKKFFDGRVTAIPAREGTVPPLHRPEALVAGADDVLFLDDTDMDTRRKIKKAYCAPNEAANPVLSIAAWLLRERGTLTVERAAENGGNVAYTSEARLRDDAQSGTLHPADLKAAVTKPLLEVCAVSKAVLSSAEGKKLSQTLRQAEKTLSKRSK

[8] = biological target: T4, Tyrosyl-tRNA synthetase, putative (Trypanosoma cruzi (strain CL Brener)); assay: Trypanosoma cruzi tyrosyl tRNA synthetase (TcYRS) SOP; type: functional; settings: 30 µM
[9] = biological target: Chromo domain-containing protein 1 (Saccharomyces cerevisiae (strain ATCC 204508 / S288c) (Baker's yeast)) (UniProt P32657); assay: ScCHD-1 Enzyme Inhibition Assay; type: functional; settings: 30 µM; further: in the data most compounds retested in dose-response had high values
Chain of Chromo domain-containing protein 1 (Saccharomyces cerevisiae (strain ATCC 204508 / S288c) (Baker's yeast)) (P32657 whole entry, the tested form may be a part): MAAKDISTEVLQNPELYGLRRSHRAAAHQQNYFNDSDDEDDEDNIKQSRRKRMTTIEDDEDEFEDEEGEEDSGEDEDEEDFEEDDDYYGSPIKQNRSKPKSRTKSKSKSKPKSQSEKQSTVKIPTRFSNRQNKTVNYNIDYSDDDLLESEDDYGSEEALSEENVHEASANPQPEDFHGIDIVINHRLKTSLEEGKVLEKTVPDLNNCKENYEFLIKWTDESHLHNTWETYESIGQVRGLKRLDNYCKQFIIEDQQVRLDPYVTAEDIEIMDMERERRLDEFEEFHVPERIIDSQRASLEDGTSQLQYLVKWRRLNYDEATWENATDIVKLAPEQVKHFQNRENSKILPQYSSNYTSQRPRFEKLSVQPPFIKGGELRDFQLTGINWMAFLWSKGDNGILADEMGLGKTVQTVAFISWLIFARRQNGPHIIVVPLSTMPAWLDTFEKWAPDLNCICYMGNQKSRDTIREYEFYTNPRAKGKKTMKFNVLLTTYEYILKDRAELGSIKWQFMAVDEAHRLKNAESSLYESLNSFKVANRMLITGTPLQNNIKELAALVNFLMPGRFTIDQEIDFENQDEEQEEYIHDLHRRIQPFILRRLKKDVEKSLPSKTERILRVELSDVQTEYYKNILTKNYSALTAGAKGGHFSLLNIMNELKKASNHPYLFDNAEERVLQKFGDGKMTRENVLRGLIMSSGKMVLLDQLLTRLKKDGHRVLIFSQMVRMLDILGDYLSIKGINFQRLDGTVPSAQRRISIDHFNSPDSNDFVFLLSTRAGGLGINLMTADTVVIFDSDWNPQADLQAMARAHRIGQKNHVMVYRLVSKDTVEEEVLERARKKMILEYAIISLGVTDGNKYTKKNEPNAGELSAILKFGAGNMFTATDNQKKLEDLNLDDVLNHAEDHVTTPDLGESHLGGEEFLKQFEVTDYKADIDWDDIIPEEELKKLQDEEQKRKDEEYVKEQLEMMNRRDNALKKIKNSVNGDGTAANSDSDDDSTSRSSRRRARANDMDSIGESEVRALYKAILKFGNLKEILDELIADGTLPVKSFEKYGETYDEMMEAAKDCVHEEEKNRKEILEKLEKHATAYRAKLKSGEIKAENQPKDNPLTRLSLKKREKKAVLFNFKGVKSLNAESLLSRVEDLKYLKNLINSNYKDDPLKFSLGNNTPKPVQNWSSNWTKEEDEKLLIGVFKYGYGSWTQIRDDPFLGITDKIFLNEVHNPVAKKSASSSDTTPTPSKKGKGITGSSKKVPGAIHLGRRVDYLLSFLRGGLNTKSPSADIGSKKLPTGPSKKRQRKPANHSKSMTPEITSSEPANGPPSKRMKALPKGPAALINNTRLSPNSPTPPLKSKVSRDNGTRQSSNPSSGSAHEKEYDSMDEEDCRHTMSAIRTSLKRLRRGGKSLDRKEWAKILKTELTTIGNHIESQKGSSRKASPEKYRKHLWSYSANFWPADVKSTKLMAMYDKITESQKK

Chain of Sialic acid-binding Ig-like lectin 9 (Homo sapiens) (Q9Y336 whole entry): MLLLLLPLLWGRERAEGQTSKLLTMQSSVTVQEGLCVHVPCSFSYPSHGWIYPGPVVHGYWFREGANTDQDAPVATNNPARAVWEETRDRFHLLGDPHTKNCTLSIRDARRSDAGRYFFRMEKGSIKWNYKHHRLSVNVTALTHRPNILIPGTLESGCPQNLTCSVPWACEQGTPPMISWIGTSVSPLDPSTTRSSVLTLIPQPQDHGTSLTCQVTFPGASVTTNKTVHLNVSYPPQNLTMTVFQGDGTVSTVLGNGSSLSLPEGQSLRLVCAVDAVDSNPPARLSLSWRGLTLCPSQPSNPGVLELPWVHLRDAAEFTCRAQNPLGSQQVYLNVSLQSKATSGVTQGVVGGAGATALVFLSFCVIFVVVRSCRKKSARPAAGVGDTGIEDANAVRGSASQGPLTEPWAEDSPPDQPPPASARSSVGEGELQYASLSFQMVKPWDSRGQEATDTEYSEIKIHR
Chain of Protein translocase subunit SecA (Escherichia coli (strain K12)) (P10408 whole entry): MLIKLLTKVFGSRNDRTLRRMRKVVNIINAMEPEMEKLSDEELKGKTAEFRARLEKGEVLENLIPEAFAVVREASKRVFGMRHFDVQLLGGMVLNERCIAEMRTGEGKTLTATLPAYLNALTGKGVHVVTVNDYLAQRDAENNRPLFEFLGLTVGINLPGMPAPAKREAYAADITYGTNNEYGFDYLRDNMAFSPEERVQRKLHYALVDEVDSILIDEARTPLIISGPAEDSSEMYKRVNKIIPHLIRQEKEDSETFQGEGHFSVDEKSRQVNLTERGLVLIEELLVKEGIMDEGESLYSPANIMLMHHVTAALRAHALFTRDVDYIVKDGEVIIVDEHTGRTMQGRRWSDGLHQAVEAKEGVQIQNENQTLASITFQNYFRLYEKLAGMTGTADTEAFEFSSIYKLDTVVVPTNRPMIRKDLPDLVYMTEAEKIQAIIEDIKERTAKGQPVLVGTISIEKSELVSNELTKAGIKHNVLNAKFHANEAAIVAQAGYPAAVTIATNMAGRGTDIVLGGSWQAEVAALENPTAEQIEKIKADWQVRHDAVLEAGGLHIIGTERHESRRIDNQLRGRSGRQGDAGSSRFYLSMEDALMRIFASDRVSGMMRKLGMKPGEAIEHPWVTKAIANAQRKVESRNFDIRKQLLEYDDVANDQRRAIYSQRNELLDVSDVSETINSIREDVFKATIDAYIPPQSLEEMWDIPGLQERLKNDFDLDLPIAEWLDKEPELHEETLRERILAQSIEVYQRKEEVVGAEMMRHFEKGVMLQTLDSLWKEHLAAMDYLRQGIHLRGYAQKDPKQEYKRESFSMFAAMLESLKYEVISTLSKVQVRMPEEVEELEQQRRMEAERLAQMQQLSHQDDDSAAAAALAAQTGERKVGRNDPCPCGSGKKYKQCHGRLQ

Row | Structure (SMILES) | Percent Effect [1] [%] | Percent Effect [2] [%] | Percent Effect [3] [%] | Percent Effect [4] [%] | Percent Effect (Trypanosoma cruzi) [%] | Percent Effect [5] [%] | Percent Effect [6] [%] | Percent Effect (Homo sapiens) [%] | Percent Effect [7] [%] | Percent Effect [8] [%] | Percent Effect [9] [%]
1 | Cc1ccccc1CSc1nc(N)cc(N2C[C@H](O)[C@@H](N(C)C)C2)n1 | -8.01 | 5.41 | -13.8 | 0.783 | 1.07 | 1.24 | 12.6 | 5.8 | 8.6 | 18.5 | -3.84
2 | CCOc1ncccc1NC(=O)NCC(O)c1ccccc1OC (stereo not given) | -2.5 | 22.8 | 4.8 | -4.05 | 4.06 | 4.94 | 9.75 | 23.4 | 3.45 | 21.5 | -7.12
3 | Cc1ccc(CN2CCCC3(COCCN(Cc4c[nH]nn4)C3)C2)o1 (stereo not given) | -2.92 | 2.67 | 3.3 | 8.61 | 0.965 | -22.8 | 0.855 | 4.18 | 7.29 | 10 | -3.22
4 | CC(C)c1csc(C2CCCN(C(=O)Cn3ccccc3=O)C2)n1 (stereo not given) | -2.92 | 2.63 | 1.07 | -4.27 | 8.27 | -1.92 | 3.68 | 10.9 | 0.49 | 9.76 | -9.15
5 | CC1CCN(c2ncc3c(n2)CN(c2ccc4c(c2)OCO4)C3=O)CC1 | -4.8 | 7.79 | -3.15 | 7.77 | 0.492 | -9.65 | 14.1 | -2.83 | 5.38 | 11.1 | 1.03
6 | CCn1cnnc1CNC(=O)N1CCN(c2nc(C)c(C)s2)CC1 | -8.34 | 10.4 | -7.32 | 12.2 | 4.68 | -4.27 | 0.676 | -2.89 | 5.83 | 19.5 | -9.23
7 | COc1ccccc1OCc1cc(C(=O)N2C[C@H](O)[C@@H](N(C)C)C2)n[nH]1 | -3.86 | 6.94 | 0.606 | -3.31 | -1.46 | 0.442 | 11.9 | 9.72 | 2.1 | 2.56 | -2.07
8 | Cc1cccc(-c2ccc(C(=O)NCCN(C)C3CC3)c(=O)[nH]2)c1 | -4.4 | 0 | -7.73 | -0.0788 | -4.43 | 4.41 | -0.721 | 19 | 0.493 | 6.17 | -1.94
9 | COCC1CCN(C(=O)c2cccc(S(=O)(=O)NC3CCCC3)c2)C1 (stereo not given) | 1.68 | 16.2 | -0.427 | 10.5 | 1.66 | 10.2 | 17.4 | 13.5 | 5.38 | 21 | -13.4
10 | CCN1Cc2c(C(=O)NCC3CC3)ncn2-c2ccccc2S1(=O)=O | 3.87 | -5.48 | -3.01 | 4.85 | 3.37 | -0.399 | 16 | -1.54 | 0 | 18.5 | -2.17
11 | CC(C)Oc1cccc(C(=O)C2CCCN(C(=O)c3ncn[nH]3)C2)c1 (stereo not given) | -0.804 | -2.7 | -3.49 | 0.785 | 7.92 | -1.91 | 21.6 | 3.35 | 6.88 | 12.2 | -3.93
12 | Cc1cc2c(=O)n3c(nc2s1)CCN(C(=O)c1scnc1C)CC3 | -1.99 | 9.46 | 9.3 | 2.42 | -1.58 | -5.34 | 7.49 | -18 | -1.07 | 11.7 | -8.95
13 | CCS(=O)(=O)CCn1ccc(NC(=O)CCc2cccc(C)c2)n1 | -1.95 | 5.41 | 2.06 | -5.21 | -3.91 | -2.08 | 11.8 | 5.07 | 9.9 | 13.4 | 4.48
14 | CS(=O)(=O)NC1CCCN(C(=O)NCc2cc[nH]n2)C1 (stereo not given) | -5.06 | -31.2 | -5.48 | -13.5 | 5 | -6.11 | 17.1 | -0.514 | 8.57 | 21.2 | -16.2
15 | Cn1cc(C2COC3(CCN(C(=O)c4ccc(F)cc4)CC3)C2)cn1 (stereo not given) | -3.35 | 8.11 | 6.34 | -3.51 | -2.25 | 7.33 | 19.9 | -15 | 2.16 | 17.9 | 2.2
16 | COCCNC(=O)Cn1nc(C(C)C)c2cnn(C(C)(C)C)c2c1=O | -2.65 | 5.48 | -1.93 | 5.56 | 3.72 | -1.36 | 17.6 | 15.1 | 8.6 | 15 | -6.24
17 | CCOCCCn1c(NC(=O)c2ccc(C)nc2)nc2ccccc21 | -10.1 | 7.79 | 10.5 | 3.52 | 2.25 | 0 | 4.56 | -7.49 | 4.85 | 14.6 | 0.139
18 | Cc1noc(C2CCCCN2C(=O)NC2CCCC2)n1 (stereo not given) | 1.58 | 7.89 | 5.88 | -7.67 | -9.25 | -2.37 | 21.8 | 0.903 | 2.13 | 2.6 | -4.56
19 | Cc1cccc(CCC(=O)N2CCOCC2c2c(C)n[nH]c2C)c1 (stereo not given) | -3.35 | -5.48 | -2.62 | 6.45 | -3.33 | -2.73 | -2.84 | 9.04 | -3.23 | -7.5 | -2.99
20 | CC(NCC1=Cc2cc(Cl)ccc2OC1)c1nnc2n1CCCC2 (stereo not given) | -3.07 | -2.7 | 3.91 | 2.75 | -0.195 | 1.67 | 9.38 | -10.3 | 4.95 | 1.22 | -3.29
